Results from PubChem BioAssay (EPA / NIEHS).
Results filed as inconclusive are left out. Activity calls are given as the source filed them. How the source made its calls: active means hit-call score of the fitted dose curve at least 0.9, where 1 is the maximum; inconclusive means response in the unintended direction; inactive means score below 0.9.

What follows are compounds tested on HMG-CoA synthase (HMGCS2), HMGCS2 (gene 3158) (assay: CLD_HMGCS2_48hr: CellzDirect (CLD) Gene Expression Assay for HMG-CoA synthase (HMGCS2) at 48 hours (AID 2283711)).
Method: CLD_48hr is a cell-based, multiplexed-readout assay that uses hepatocyte, a human liver primary cell, with measurements taken at 48 hours after chemical dosing in a 96-well plate.CLD_HMGCS2_48hr is one of 16 assay component(s) measured or calculated from the CLD_48hr assay. It is designed to make measurements of mRNA induction, a form of inducible reporter, as detected with chemiluminescence signals by Quantitative Nuclease Protection Assay (qNPA) technology.Data from the assay component CLD_HMGCS2_48hr was analyzed at the endpoint, CLD_HMGCS2_48hr, in the positive analysis fitting direction relative to DMSO as the negative control and baseline of activity. Using a type of inducible reporter, gain-of-signal activity can be used to understand changes in the reporter gene as they relate to the gene HMGCS2. Furthermore, this assay endpoint can be referred to as a primary readout. To generalize the intended target to other relatable targets, this assay endpoint is annotated to the lyase intended target family, where subfamily is HMG-CoA synthase.
Human hepatocyte cultures were treated daily for two consecutive days with fresh dosing solutions containing appropriate concentrations of the 320 ToxCast chemicals (chemical identities were blinded to CellzDirect and other ToxCast collaborators), vehicle control (0.2% DMSO), and positive control inducers as summarized in Table 1. Due to the large number of treatment groups and chemicals examined, the ToxCast chemicals were divided into two groups (spanning two independent cultures of hepatocytes from separate donor preparations (Hu778: ToxCast plates 1 and 2; Hu776: ToxCast plates 3 and 4). Each preparation of human hepatocyte cultures was treated with respective vehicle control, medium only control, set of six positive controls/reference chemicals for the five hepatic receptor pathways, and a subset of eight of the ToxCast chemicals (indoxacarb, pyrithiobac-sodium, norflurazon, cyhalofop-butyl, methomyl, thiram, acetochlor, and propiconazole). These replicate data, coupled with internal replicates designed within the blinded ToxCast chemical library, provided additional data to evaluate interindividual differences between hepatocyte preparations and their potential impact on chemical profiles.Cell morphology and integrity were evaluated using phase-contrast microscopy as an indicator of hepatocyte cell health (Tyson & Green, 1987). Cultures for each treatment group (i.e., media, vehicle [0.2% DMSO], positive control inducers [multiple concentrations], and the ToxCast chemicals [multiple concentrations]) were observed and cell morphology was assessed relative to vehicle control cultures at each harvest time point (0, 6, 24, or 48 h). […] Images were evaluated at the conclusion of the study to assess changes in cell integrity and account for the effects of chemical exposure on uncharacteristic changes in concentration-dependent gene expression profiles. The results from these determinations of apparent cytotoxicity were annotated (yes/no) alongside the corresponding qNPA data for reference.At the conclusion of each treatment period, hepatocyte cultures (96-well) were washed with 1 volume of HBSS, lysed by addition of 25 ul ArrayPlate lysis buffer (HTG, Tucson, AZ), and 70 ul/well of Denaturation Oil, denatured by incubation at 95C for 10 min, and frozen at approximately -70C until analysis by nuclease protection assay (qNPA) (Roberts et al., 2007). For qNPA analysis, cell lysates were thawed at 50C for approximately 30 min, qNPA probes were added, and samples were incubated at 95C for 10 min to begin the detection process by denaturing the target RNA, dissociating the duplexes and secondary structure hybridization. At the conclusion of the hybridization period, S1 nuclease reagent was added to each sample to digest all nonprotected nucleotides at 50C for 60-90 min. […]

Structure (SMILES)	outcome	AC50
Oc1ccc(Cl)cc1Cc1ccccc1	inactive	
O=C(O)COc1ccc(Cl)cc1Cl	inactive	
Oc1cc(Cl)ccc1Oc1ccc(Cl)cc1Cl		0.0058 µM (active)
CNC(=O)CSP(=S)(OC)OC	inactive	
O=C(NC(=O)c1c(F)cccc1F)Nc1ccc(OC(F)(F)C(F)OC(F)(F)F)c(Cl)c1 (centres undefined)	inactive	
CC1(c2ccc(Oc3ccccc3)cc2)OC(=O)N(Nc2ccccc2)C1=O (centres undefined)	inactive	
CC(C)(C)C(O)C(Oc1ccc(Cl)cc1)n1cncn1 (centres undefined)	inactive	
O=C(O)CCCOc1ccc(Cl)cc1Cl	inactive	
O=C(O)C(F)(F)C(F)(F)C(F)(F)C(F)(F)C(F)(F)C(F)(F)C(F)(F)F		35.5 µM (active)
Clc1ccccc1-c1nnc(-c2ccccc2Cl)nn1	inactive	
O=S(=O)(O)C(F)(F)C(F)(F)C(F)(F)C(F)(F)C(F)(F)C(F)(F)C(F)(F)C(F)(F)F	inactive	
CNC(=O)/C=C(\C)OP(=O)(OC)OC	inactive	
Cc1cc(C)nc(NC(=O)NS(=O)(=O)c2ccccc2C(=O)OC2COC2)n1	inactive	
CC1(C)C(C=C(Cl)Cl)C1C(=O)OC(C#N)c1ccc(F)c(Oc2ccccc2)c1 (centres undefined)	inactive	
